# Only some compounds are listed: those with a hit (about 8.5% of all), similar ones and a draw of the others.
# JMJD2E inh: blocks human JMJD2E demethylase activity; B2RXH2; JMJD2E catalytic domain, FDH-coupled NADH fluorescence (FDH is formaldehyde dehydrogenase); Potency, µM (top dose mostly 57.1 µM), usual class: inhibitors; 230,000 compounds, 1.6% hits; AID 2147; active = well fitted inhibition curve with a large enough effect, not every such curve was filed as active; inconclusive = small, poorly fitted or top-dose-only effect, or another doubt; inactive = no such curve, though single readings can be large or run the other way; note: nearly all actives have a fitted effect of over 50% in size
# Target sequence (B2RXH2 1-337 limits assumed): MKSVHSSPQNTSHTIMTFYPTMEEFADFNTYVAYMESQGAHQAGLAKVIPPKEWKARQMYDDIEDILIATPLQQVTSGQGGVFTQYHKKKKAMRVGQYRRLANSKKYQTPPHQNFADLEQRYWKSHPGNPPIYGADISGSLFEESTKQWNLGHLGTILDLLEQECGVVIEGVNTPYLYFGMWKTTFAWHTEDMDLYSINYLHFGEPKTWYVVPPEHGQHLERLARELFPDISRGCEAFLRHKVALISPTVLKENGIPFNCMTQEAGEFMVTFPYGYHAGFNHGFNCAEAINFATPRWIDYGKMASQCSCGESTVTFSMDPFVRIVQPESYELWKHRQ
# ALDH1A1 inh: blocks purified human ALDH1A1 activity. P00352. Purified ALDH1A1, NADH fluorescence, propionaldehyde substrate. Potency, µM (titrated, usually from 75.3 µM), actives largely listed as inhibitors. 220,000 compounds, 7.3% hits; active = well fitted inhibition curve with a large enough effect, not every such curve was filed as active; inconclusive = small, poorly fitted or top-dose-only effect, or another doubt; inactive = no such curve, though single readings can be large or run the other way
# Sfp PPTase inh: inhibitors of Bacillus subtilis Sfp phosphopantetheinyl transferase. Q9F4F7. Biochemical Sfp PPTase activity, qHTS. Potency, µM, hits mostly inhibitors. 310,000 compounds, 3.5% hits. AID 1490;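 note: the enzyme is Sfp with the accession as filed and its product quenches rhodamine fluorescence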
#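 Reaction rates are the 30-min fluorescence difference (ex 525, em 598 nm) in wells containing 15 nM Sfp, 5 uM rhodamine-CoA and 12.5 uM BHQ-2-YbbR at pH 7.6 with 10 mM MgCl2.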
# Coupling enz: counter-screen for Giardia aldolase inhibitors: coupling enzyme system | activity change, negative = inhibition, % at 58.2 µM, hits read low | 290,000 compounds, 0.67% hits | coupling enzyme system counterscreen, AmpLite Red fluorescence; in the data active = activity change below about -30%
#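 First, compound is pin-transferred into glyceraldehyde-3-phosphate coupling-enzyme reagent at 57.5 uM final and held 10 min at RT. Next, substrate, coupling system and AmpLite Red are added. After 20 min RT, fluorescence (525/598 nm) is read.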
# GoLoco inh red: RGS12 GoLoco-Gai1 interaction inhibition. AID 880. 230,000 compounds, 0.44% hits. Gai1:RGS12 GoLoco peptide FP, rhodamine, 10 min. P63096. Potency, µM (series often up to 61.6 µM), usual class: inhibitors; active = well fitted inhibition curve with a large enough effect, not every such curve was filed as active; inactive = no such curve, though single readings can be large or run the other way; note: nearly all actives have a fitted effect of over 30% in size
# NPSR antag: antagonists of human neuropeptide S receptor cAMP signaling. Q6W5P4. CHO-NPSR cells, cAMP TR-FRET, antagonist mode. Potency, µM (titrated, usually from 38.3 µM), hits mostly inhibitors. 220,000 compounds, 1% hits. AID 1461; note: nearly all actives have a fitted effect of over 50% in size
# Target sequence (Q6W5P4 whole entry, looked up): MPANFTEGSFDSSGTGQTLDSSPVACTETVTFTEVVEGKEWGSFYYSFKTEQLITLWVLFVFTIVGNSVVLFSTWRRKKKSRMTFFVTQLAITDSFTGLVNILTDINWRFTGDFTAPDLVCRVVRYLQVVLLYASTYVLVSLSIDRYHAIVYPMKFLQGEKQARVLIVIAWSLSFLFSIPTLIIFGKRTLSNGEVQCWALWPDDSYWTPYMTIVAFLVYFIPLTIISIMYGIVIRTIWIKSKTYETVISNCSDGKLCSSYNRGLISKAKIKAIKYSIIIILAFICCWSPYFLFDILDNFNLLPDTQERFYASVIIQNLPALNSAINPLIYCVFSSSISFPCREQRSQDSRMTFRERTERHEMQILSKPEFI
# Hits are given with their value; i = inactive; ? = inconclusive; nt = no result given; ! = not active in a repeat; [ ] = dose if it differs, or a comment. Unless noted, calls come from the whole dose curve; as a rule, active = well fitted curve in the direction sought with a large enough effect; inconclusive = small, poorly fitted or top-dose-only effect, or another doubt; inactive = no such curve, though single readings can be large; an effect the other way counts as inactive or inconclusive.
SMILES,JMJD2E inh,ALDH1A1 inh,Sfp PPTase inh,Coupling enz,GoLoco inh red,NPSR antag
O=c1[nH]c2ccc(Cl)cc2c(O)c1-c1ccccc1,?,i,i,i,i,i
COCc1cc(C)nc(SCC(=O)N2CCC(C)CC2)c1C#N,i,7.9µM,i,i,i,?
O=C(O)Cc1sc(N/N=C\c2ccccc2)nc1-c1ccccc1,i,1.1µM,40µM,i,i,i
CC(C)c1nc(CN(C)C(=O)N[C@H](C(=O)N[C@@H](Cc2ccccc2)C[C@H](O)[C@H](Cc2ccccc2)NC(=O)OCc2cncs2)C(C)C)cs1,i,?,i,i,i,13µM
O=C1c2ccccc2C(=O)N1CC(O)COCc1ccccc1 (configuration not stated),i,i,i,i,i,i
CC(C)Cn1c([N+](=O)[O-])nc2c1c(=O)[nH]c(=O)n2C,?,nt,i,-31,i,?
C/C=C(\C)C(=O)N[C@@H](C)CN1C2=NC[C@H](C(C)C)N2C[C@H]1Cc1ccc(OC)cc1,i,nt,39.8µM,i,i,i
c1cc2c(cc1Nc1nc(-c3ccc4c(c3)OCO4)cs1)OCCO2,i,17.8µM,i,i,i,i
Cc1ccc(NC(=O)CCC(=O)OCC(=O)c2ccc(Oc3ccc([N+](=O)[O-])cc3)cc2)c(C)c1,i,22µM,i,i,i,i
CC1(C)CCN2CCC(C)(C)c3c(O)ccc1c32,nt,nt,20µM,-30.0,nt,nt
CCCOC(=O)c1c(NC(=O)C2C3C=CC(C3)C2C(=O)O)sc2c1CCC(C)C2 (configuration not stated),i,10µM,39.8µM,i,i,i
COc1cnn(-c2cc(Oc3ccc(C)cc3)ncn2)c(=O)c1Cl,i,12.6µM,i,i,i,i
C=C(C)CSc1nc2ccccc2[nH]1,i,i,i,i,i,i
Cc1cccc(OCC(=O)Nc2nnc(-c3ccco3)s2)c1,?,32µM,i,i,i,i
CCOC(=O)C1CCCN(C2=NC(=O)/C(=C/c3ccc(OC)cc3OC)S2)C1 (configuration not stated),nt,nt,44.7µM,i,nt,nt
Oc1ccc2ccccc2c1C=NCc1cn2ccsc2n1,?,?,i,-35,i,i
O=C(c1cccnc1)N1CCN(Cc2ccc3c(c2)OCO3)CC1,?,i,?,i,i,i
CC(C)OP(=O)(OC(C)C)C(Nc1ccccc1)c1cccnc1 (configuration not stated),i,nt,i,i,i,i
COc1ccc(N2C(=O)CC(N3CCN(c4ccccc4)CC3)C2=O)cc1 (configuration not stated),nt,nt,i,i,nt,nt
COc1ccc(/C=C2\CCC/C(=C\C=N\N(C)C)C2=O)cc1,i,3.98µM,i,i,i,i
CSc1nsc(/C=C/Nc2ccc(F)cc2F)c1C#N,?,8.9µM,i,i,i,i
Cc1ccc(NC2=C(Cl)C(=O)OC2OC(=O)c2ccccc2)c(C)c1 (configuration not stated),i,i,50µM,i,i,i
Cc1ccc(-c2nc(Nc3cccc(C)c3)sc2CC(=O)O)cc1,?,?,20µM,i,i,i
NNc1cc([N+](=O)[O-])cc2c1C(=O)N(Cc1ccccc1)S2=O (configuration not stated),i,14µM,22µM,i,i,i
Cc1nnc(SCC(=O)N2N=C(c3ccc(Cl)cc3)CC2c2ccco2)[nH]c1=O (configuration not stated),?,?,50.1µM,i,i,i
SMILES,JMJD2E inh,ALDH1A1 inh,Sfp PPTase inh,Coupling enz,GoLoco inh red,NPSR antag
COc1cc(C(Nc2ccc(S(=O)(=O)NCC3CCCO3)cc2)C(=O)NC(C)(C)C)cc(OC)c1OC (configuration not stated),i,nt,i,i,i,i
COc1ccc2oc(=O)c(C(=O)OCc3ccccc3)cc2c1,nt,nt,50.1µM,i,nt,nt
CC(Oc1ccc(-c2nccc(-c3ccccn3)n2)cc1)C(=O)NN (configuration not stated),i,18µM,i,i,i,i
CC(=O)Nc1ccc(NC(=O)CCc2ccc(C)o2)cc1,nt,nt,i,nt,nt,nt
O=C(COc1ccc(Br)cc1)N1CCN(c2ccc([N+](=O)[O-])c(N3CCCCC3)c2)CC1,i,3.98µM,i,i,nt,i
Cc1cccc(-c2noc(-c3cc4ccccc4oc3=O)n2)c1,?,?,i,i,i,i
COC(=O)CNC(=O)C1CCN(S(=O)(=O)c2cnc[nH]2)CC1,nt,nt,i,nt,nt,nt
O=C(COC(=O)C1CCC(N2C(=O)C3C4CCC(C4)C3C2=O)CC1)c1ccc(F)cc1 (configuration not stated),nt,nt,i,i,nt,nt
Cc1ccc(CN2CCN(Cc3cccn3-c3nccs3)CC2CCO)cc1 (configuration not stated),i,i,i,i,i,i
CNC(=O)C1(CC(C)C)C=CCN1C(C)=O (configuration not stated),i,i,i,i,i,i
Cc1nn(Cc2ccc(Cl)cc2Cl)c(C)c1NC(=O)CCl,i,8.91µM,i,i,i,i
NCCC[C@@H](CC(=O)N[C@@H]1CCNC[C@H]1C(=O)N[C@H](CC(=O)N[C@@H](CCC(=O)O)CC(=O)O)Cc1ccccc1)NC(=O)C[C@H](CO)NC(=O)[C@@H]1CCCC[C@H]1N,?,i,i,i,i,nt
N#CC1=C(N)n2c(s/c(=C\c3cccs3)c2=O)=C(C#N)C1c1cccs1 (configuration not stated),?,?,45µM,i,nt,i
COc1cccc(-n2nnnc2S(C)(=O)=O)c1,i,1.3µM,i,i,i,10µM
COCC(C)NC(=O)NC(=O)c1ccc(Cl)cc1 (configuration not stated),i,i,i,i,i,i
COc1ccc(-c2[nH]nc3c2C(c2ccc(OC(=O)N4CCOCC4)cc2)C(C#N)=C(N)O3)cc1 (configuration not stated),i,i,i,i,i,12.6µM
COc1ccc(/C(C)=N/Nc2nc(C)c(C(C)=O)s2)cc1,nt,nt,i,i,nt,nt
CC(=O)Nc1cccc(NC(=O)Nc2ccc(C)c(Cl)c2)c1,i,i,i,i,i,i
CC(C)CC(=O)NC(=S)Nc1cccc2nsnc12,?,?,?,i,i,?
COc1ccc(C(C)=O)cc1COC(=O)C(CO)NS(=O)(=O)c1ccc(Br)cc1 (configuration not stated),i,?,i,i,i,i
CCCCCCCC(=O)NNC(=O)Cc1ccccc1,i,i,i,i,i,i
O=C1COc2ccc(C(=O)/C=C/c3ccccc3)cc2N1,i,?,i,i,i,i
Cn1c(=O)n(Cc2ccccc2)c2ccccc21,i,i,i,i,i,i
O=C(CNC(=S)N(Cc1ccccc1F)C1CCCCC1)NC1CC1,i,12.6µM,i,i,i,i
COc1ccccc1-n1c(SCC(=O)Nc2ccc3c(c2)OCO3)nc2c(c1=O)SCC2,i,20µM,i,i,i,i
Cc1ccnc(SCc2ccc([N+](=O)[O-])cc2)n1,i,i,i,i,i,i
CC(=O)NC1C(=O)N=C(SCC(=O)Nc2c(C)cccc2C)NC1=O (configuration not stated),i,?,i,i,i,i
CC1CCc2c(sc(/N=C/c3cccnc3)c2C(N)=O)C1 (configuration not stated),?,nt,50µM,i,i,i
O=C(O)[C@@H]1CCCN1,nt,i[13.5 µM],i,nt,i[14.2 µM],nt
CCOC(=O)c1[nH]ncc1CN1CCCC(C(=O)c2ccc(SC)cc2)C1 (configuration not stated),i,35.5µM,i,i,i,i

# Assay outcomes from PubChem.
